The values that follow come from PubChem BioAssay (NCATS).

Assay [1] is described as follows: P-glycoprotein substrates identified in KB-3-1 adenocarcinoma cell line, qHTS therapeutic library screen (AID 1346986). Also: nearly all actives have a fitted effect of over 60% in size. The gist of the method: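 KB-3-1 parental and colchicine-selected P-gp-overexpressing KB-8-5-11 cells (colchicine omitted during assay), 500 cells/well, dosed in dose-response for 72 h at 37 °C; CellTiter-Glo luminescence. Cytotoxic: curve class -1.1 to -2.4, max response >50%, AC50 < 10 uM.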
A general note: In qHTS, concentration-response curves come from the screen itself.

Assay [2] can be described thus: P-glycoprotein substrates identified in KB-8-5-11 adenocarcinoma cell line, qHTS therapeutic library screen (AID 1346987). Also: nearly all actives have a fitted effect of over 65% in size. Summed up: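 KB-8-5-11, a colchicine-selected P-gp-overexpressing KB-3-1 subline, was grown without colchicine for the assay. Cells were seeded at 500 cells/well, dosed in concentration-response and incubated 72 h at 37 degree C, 5% CO2. Viability was read by CellTiter-Glo luminescence.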

SMILES strings stand for the structures. Results filed as inconclusive are left out. Entries that show only a call come without a potency. Activity calls are given as the source filed them. Calls follow the shape of the dose curve; as a rule, active = well fitted curve in the direction sought with a large enough effect; inconclusive = small, poorly fitted or top-dose-only effect, or another doubt; inactive = no such curve, though single readings can be large; an effect the other way counts as inactive or inconclusive.

Turning to `C/C1=C\CCC(C)CCO[C@@H]2O[C@H](CO[C@@H]3OC[C@H](O)[C@H](O)[C@H]3OC1=O)[C@@H](O)[C@H](O)[C@H]2O` (stereo not given in full), the Potency result in assay [1] and in assay [2] was “inactive” in each case.
`CC(=O)OC[C@H]1O[C@H](O[C@]2(CO)O[C@H](CO)[C@@H](OC(=O)/C=C/c3ccccc3)[C@@H]2O)[C@H](O)[C@@H](O)[C@@H]1O`: the Potency entry in assay [1] and in assay [2] was “inactive” throughout.
For the compound `Cc1ccc(-c2ccc3c(ccc4sc5c(c43)NC[C@@H](C)NC5=O)n2)cn1`, the Potency entry in assay [1] and in assay [2] was “inactive” in each case.
As to `CC1(C)C[C@H](O)C[C@@]2(C)OC(=O)C=C12`, the Potency entry in assay [1] and in assay [2] was “inactive” each time.
Turning to `CC1CCC2C(C)(C)[C@@H](O)CC[C@]2(C)C12Cc1c(O)cc3c(c1O2)CN(C(CCC(=O)O)C(=O)O)C3=O` (stereo not given in full), the Potency result in assay [1] and in assay [2] was “inactive” each time.
`COc1cc(Nc2nc3ccccc3nc2NS(=O)(=O)c2ccc(NC(=O)c3ccc(OC)c(C)c3)cc2)cc(OC)c1`: the Potency result in assay [1] and in assay [2] was “inactive” throughout.
`CC(C)=CC/C=C(\C)[C@H]1CC[C@]2(C)[C@@H]1[C@H](O)C[C@@H]1[C@@]3(C)CC[C@H](O)C(C)(C)[C@@H]3[C@@H](O[C@@H]3O[C@H](CO)[C@@H](O)[C@H](O)[C@H]3O)C[C@]12C`: the Potency result in assay [1] and in assay [2] was “inactive” each time.
As to `CC(O)CO[C@@H]1O[C@H](CO)[C@@H](O)[C@H](O)[C@H]1O` (stereo not given in full), the Potency entry in assay [1] and in assay [2] was “inactive” each time.
With `C=CC(C)(CC/C=C(\C)C(=O)OC)OC1OC(COC(=O)CC(C)(O)CC(=O)O)C(OC2OC(CO)C(O)C(O)C2O)C(O)C1O` (stereo not given), the Potency entry in assay [1] and in assay [2] was “inactive” in each case.
With `C=C[C@@H]1[C@H](O[C@@H]2O[C@H](CO)[C@@H](O)[C@H](O)[C@H]2O)OC=C(C(=O)O)[C@H]1CCOC(=O)/C=C/c1ccc(O)c(O)c1`, the Potency entry in assay [1] and in assay [2] was “inactive” throughout.
